Sampled rows, rich in hits. Any-hit rate of the full collection: about 2.6%.
TWEAK-Fn14 inh = blocks TWEAK-Fn14 interaction in a reporter cell assay. TWEAK-stimulated Fn14 reporter cells, luciferase luminescence, 8 h. inhibition, % at 10 µM. 360,000 compounds, 2% hits. AID 1159606; in the data active means inhibition above about 50%
KKLEB tox = reduces viability of KKLEB cystic fibrosis airway cells | KKLEB CF airway cells viability, ATPlite luminescence, overnight; stronger effect = lower value; cells stimulated with P. aeruginosa culture filtrate | activity change (cytotoxicity), % at 5 µM | 360,000 compounds, 0.36% hits;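 active means corrected activity change at or below -50% at 5 µM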
TROY NFkB inh = TROY signaling inhibition; Q293 LMP1-TROYcd NF-kB luciferase reporter, 4 h; inhibition, % at 10 µM; 360,000 compounds, 0.98% hits; AID 1347056;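 active means compounds whose plate-normalised and pattern-corrected inhibition of the luciferase reporter signal at the single screening dose is 50% or more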
LGR2 antag = Drosophila LGR2 receptor signaling inhibition; HEK293 LGR2, CRE-luciferase, bursicon-stimulated, 4 h; inhibition, % at 9.99 µM; 380,000 compounds, 0.35% hits; AID 720647;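 active means drop in luminescence signal, shown as inhibition above about 50% in the replicate tests, limit read from the data, passing the limit was not always enough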;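 further: agonist challenge used bursicon conditioned medium at about half maximal strength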
CF NFkB block = inhibitors of cystic fibrosis induced NF-kB; KKLEB NF-kB-GFP reporter, PAF-induced, GFP fluorescence overnight; inhibition, % at 5 µM; 360,000 compounds, 0.86% hits; AID 588850;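 active means at least 50% inhibition at 5 µM, scaled per plate between neutral and stimulator controls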;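 further: PAF is a Pseudomonas aeruginosa culture filtrate used as stimulus; plate controls were PAF-stimulated DMSO wells for no effect and unstimulated DMSO wells for full effect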
EWS-Fli block = inhibitors of EWS/Fli oncoprotein transcriptional activity. inhibition, % at 12.6 µM. 350,000 compounds, 0.67% hits. AID 651661. A673 NR0B1-luciferase reporter, viability-normalised;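 active means mean inhibition of at least 50% after viability correction, with every replicate also passing that limit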;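 further: firefly luciferase signal divided by Alamar Blue viability fluorescence both relative to DMSO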
The depositor's hits bear a star; . = no result given.

SMILES	TWEAK-Fn14 inh	KKLEB tox	TROY NFkB inh	LGR2 antag	CF NFkB block	EWS-Fli block
CN(C)CC/C=C1\c2ccccc2COc2ccccc21	7	-56*	6	.	-11	-3
C[C@H](CO)N1C[C@H](C)[C@@H](CN(C)S(=O)(=O)c2ccccc2)Oc2ccc(NC(=O)CCC(F)(F)F)cc2CC1=O	.	.	.	14	.	8
CCOc1ccc(C)cc1S(=O)(=O)n1cnc2ccccc21	21	-28	0	1	10	59*
COc1cc(OC)cc(-c2sc3ccc(OC)cc3c2-c2ccc(OCCN3CCCCC3)cc2)c1	-30	-75*	10	.	69*	.
CC(C)c1nnc(NC(=O)CC(=O)Nc2ccccc2C(=O)O)s1	83*	9	28	.	1	.
CCCc1ccc(-c2cc(C(=O)N/N=C/c3ccc([N+](=O)[O-])o3)c3ccccc3n2)cc1	32	-51*	-20	.	-4	.
O=C(C1CCC1)N1CC2(C1)[C@H](c1ccccc1)[C@@H](CO)N2C(=O)c1ccccn1	.	.	.	-4	.	6
CCN1CCN(c2nc(Nc3ccc(NC(C)=O)cc3)nc(Nc3ccc(NC(C)=O)cc3)n2)CC1	14	0	63*	1	-2	2
O=C(c1ccco1)N1CCN(c2ncnc3c(-c4ccc(Cl)cc4)nsc23)CC1	61*	-3	63*	.	-2	.
COc1cc2nc(NC(=O)c3ccc(F)cc3Cl)sc(=O)c2cc1OC	64*	-14	-4	.	9	.
O=C(C[C@@H]1C=C[C@H](NC(=O)Nc2cc(F)ccc2F)[C@@H](CO)O1)Nc1ccccc1	.	.	.	12	.	1
COc1cc(/C=C2\NC(=S)NC2=O)ccc1OCc1cccc(C(=O)O)c1	-20	8	-20	18	-6	-20
COc1cccc2c1C(=O)C=C(C)C2=O	9	6	31	20	58*	24
O=C(Nc1sc2c(c1C(=O)O)CCCCC2)c1ccccc1	64*	8	37	-27	9	-151
CCCNC(=O)N1CCC2(CC1)CN(C(=O)NC1CCCC1)[C@H](CO)c1[nH]c3cc(OC)ccc3c12	.	.	.	4	.	21
O=C(Nc1nc2c(Br)cc(Br)cc2c(=O)s1)c1ccco1	62*	-28	4	2	31	-5
C/C(=N\Nc1ccc(Cl)c(C(=O)O)c1)c1ccccn1	-4	11	-67	6	-14	-14
COc1ccc(CCNC(=O)C(=O)NCC2CCCN2S(=O)(=O)c2ccccc2)cc1 (stereo not given)	-18	1	51*	22	-4	5
O=C(O)C[C@@H]1CC[C@@H](NC(=O)Nc2ccccc2)[C@H](CO)O1	.	.	.	3	.	4
Cc1cc(C(=O)CSc2nnc(-c3ccco3)o2)c(C)n1-c1ccc2c(c1)OCCO2	42	-5	15	.	0	.
O=C(N[C@@H]1CC[C@H](CC(=O)N2CCc3ccccc3C2)O[C@H]1CO)C1CC1	.	.	.	4	.	6
COc1cccc(NC(=O)c2cc(-c3ccccn3)nc3ccccc23)c1	7	6	-10	-2	-25	-2
COc1ccc2[nH]c3c(C)c4ccncc4c(C)c3c2c1	54*	-40	46	.	78*	59*
COc1ccccc1N1CCN(C(=O)Cn2nc(C(F)(F)F)c3c2CCC3)CC1	53*	22	.	.	-10	.
CC(=O)c1c(C)[nH]c(C(=O)OCC(=O)Nc2cc(Cl)ccc2[N+](=O)[O-])c1C	88*	4	70*	29	24	5
SMILES	TWEAK-Fn14 inh	KKLEB tox	TROY NFkB inh	LGR2 antag	CF NFkB block	EWS-Fli block
CCOC(=O)c1sc2nc(NC(=O)C(C)(C)C)sc2c1C	65*	-6	68*	-38	-74	-139
COc1cccc(-c2nnc(-c3ccco3)o2)c1	17	-4	-45	-22	9	.
O=C(Nc1ccc(Cl)c(Cl)c1)Nc1ccc(N2CCCC2)c(S(=O)(=O)Nc2ccccc2Cl)c1	68*	-54*	21	29	62*	.
CC(C)NC(=O)N(C)C[C@H]1Oc2ccc(NC(=O)CCCN(C)C)cc2CC(=O)N([C@@H](C)CO)C[C@@H]1C	.	.	.	3	.	1
O=S(=O)(c1ccc(F)cc1)N1CC[C@@H]2[C@H]1c1cc(-c3ccc(F)cc3)ccc1N[C@@H]2CO	.	.	.	-26	.	-8
C[C@@H]1CN([C@@H](C)CO)C(=O)c2cc(-c3cccc(F)c3)cnc2O[C@H]1CN(C)C(=O)Nc1cc(F)ccc1F	.	.	.	18	.	-13
C[C@H]1CN([C@@H](C)CO)C(=O)c2cccc(NS(=O)(=O)c3cn(C)cn3)c2O[C@H]1CN(C)Cc1ccc(C(F)(F)F)cc1	.	.	.	-7	.	-2
COCC#Cc1ccc2c(c1)O[C@@H](CN(C)S(C)(=O)=O)[C@@H](C)CN([C@H](C)CO)S2(=O)=O	.	.	.	1	.	-6
O=C(Nc1ccc2c(c1)OCCO2)c1ccc(Br)c(S(=O)(=O)N2CCOCC2)c1	82*	0	61*	.	0	.
CCN(CC)CCOc1c(Br)ccc2c1sc1nc3n(c(=O)c12)CCC3	-30	12	-35	.	-18	.
CN1C(=O)c2cc(NC(=O)c3ccc(F)cc3)ccc2OC[C@@H]2O[C@@H](CC(=O)N3CCOCC3)CC[C@@H]21	.	.	.	-4	.	3
COc1cccc(NC(=S)/C(=C(\[O-])c2ccc(OC(F)F)cc2)[n+]2ccccc2)c1	32	-18	-48	-63	-12	2
O=C(Nc1ccccc1)c1ccccc1NS(=O)(=O)c1ccc(Cl)s1	23	-36	63*	.	45	.
Cc1ccc(-c2ccc3c(c2)O[C@H](CN(C)C(=O)C2CCCCC2)[C@H](C)CN([C@@H](C)CO)S3(=O)=O)cc1	.	.	.	8	.	16
CO[C@@H]1CN(C)C(=O)c2ccc(NC(=O)C3CC3)cc2OC[C@H](C)N(CCC(F)(F)F)C[C@@H]1C	.	.	.	2	.	6
COc1cccc(CNC(=O)[C@H]2N[C@H]3c4ccc(/C=C/c5ccccc5)c(=O)n4C[C@H]3[C@@H]2CO)c1	.	.	.	0	.	0
O=C(COc1ccccc1)Nc1ccc(-c2nnc(-c3ccco3)o2)cc1	-14	4	-40	-34	-26	.
O=C(Cc1ccccn1)Nc1ccccc1	110*	-7	-18	.	-10	.
CCOC(=O)c1ccc(N2C(=O)CC(Sc3nnc(C)s3)C2=O)cc1 (stereo not given)	69*	9	.	.	-3	.
CCCNC(=O)N1[C@H](CO)[C@@H](c2ccccc2)[C@@H]1CNC(=O)c1ccc(F)cc1	.	.	.	-3	.	6
COc1cc(-c2cc(C(=O)Nc3cccc(C(C)=O)c3)c3ccccc3n2)cc(OC)c1OC	60*	-9	9	8	46	21
C/C=C/c1ccc2c(c1)O[C@@H](CN(C)C(=O)CN1CCOCC1)[C@@H](C)CN([C@@H](C)CO)S2(=O)=O	.	.	.	-19	.	2
Cc1cccc2sc(NNC(=O)c3ccc(S(=O)(=O)N4CCc5ccccc5C4)cc3)nc12	44	2	29	28	-30	8

Screening data as filed in PubChem.
